Results published in ChEMBL document CHEMBL3433997, “St. Jude Leishmania screening dataset” (2016).

Columns and labels:
Format in all cases: functional
[1] = biological target: Solute carrier family 2, facilitated glucose transporter member 1 (Homo sapiens) (UniProt P11166); assay: ST_JUDE_LEISH: Cytotoxicity at 2uM final concentration against transgenic Leishmania Mexicana promastigotes LmGLUT1 that are glucose transport deficient and complemented with the human glucose transporter GLUT1. Activity is measured by DNA content using SYBR green in vitro
Solute carrier family 2, facilitated glucose transporter member 1 (Homo sapiens), sequence (P11166 whole entry): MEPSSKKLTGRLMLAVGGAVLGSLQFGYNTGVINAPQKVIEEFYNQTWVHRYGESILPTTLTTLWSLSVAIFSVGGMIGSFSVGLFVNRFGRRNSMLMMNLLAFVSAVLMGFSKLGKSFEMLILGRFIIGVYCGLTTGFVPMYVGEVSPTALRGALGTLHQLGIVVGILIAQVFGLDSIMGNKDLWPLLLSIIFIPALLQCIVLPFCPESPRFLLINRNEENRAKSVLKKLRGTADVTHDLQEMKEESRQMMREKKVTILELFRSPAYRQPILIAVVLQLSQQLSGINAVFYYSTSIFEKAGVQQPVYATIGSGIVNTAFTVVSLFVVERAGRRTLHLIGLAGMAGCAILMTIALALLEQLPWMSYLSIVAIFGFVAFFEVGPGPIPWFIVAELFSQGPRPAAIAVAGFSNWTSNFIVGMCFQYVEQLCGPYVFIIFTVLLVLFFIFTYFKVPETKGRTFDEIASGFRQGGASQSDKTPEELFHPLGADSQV

[2] = biological target: Hexose transporter 1 (Plasmodium falciparum) (UniProt O97467); assay: ST_JUDE_LEISH: Cytotoxicity at 2uM final concentration against transgenic Leishmania Mexicana promastigotes LmPfHT that are glucose transport deficient and complemented with the Plasmodium falciparum hexose transporter. Activity is measured by DNA content using SYBR green in vitro
[3] = biological target: Glucose transporter (Leishmania mexicana) (UniProt O61059); assay: ST_JUDE_LEISH: Cytotoxicity at 2uM final concentration against transgenic Leishmania Mexicana promastigotes LmGT2 that are glucose transport deficient and complemented with the L. Mexicana glucose transporter 2. Activity is measured by DNA content using SYBR green in vitro

Row | SMILES | inhibition [1] | inhibition [2] | inhibition [3]
1 | c1ccc(Oc2cccc(Nc3ccnc4ccccc34)c2)cc1 | 8.44% | 10.4% | 3.97%
2 | Cc1ccccc1/N=C1\NC(=S)N(c2cccc(C(F)(F)F)c2)C12CCC(C(C)(C)C)CC2 (centres undefined) | 2.78% | 2.68% | 2.58%
3 | O=C(OCc1ccccc1)N1CCc2c([nH]c3ccccc23)C1CCC(F)(F)F (centres undefined) | 3.72% | 2.6% | 0.12%
4 | COc1cc2nc(N3CCC(CNC(=O)c4ccc(-c5cccc(C#N)c5)cc4)CC3)nc(N)c2cc1OC | 3.6% | 2.28% | 2.21%
5 | CC(C)NCc1ccc(-c2ccc(NS(=O)(=O)c3cccc4cccnc34)cc2)cc1 | 16.1% | 14.5% | 12.7%
6 | CC1(C)[C@H]2CC[C@@H](CNc3nc(NCC(=O)Nc4ccc5ccccc5c4)nc(N4CCC(N5CCCC5)CC4)n3)[C@@H]1C2 | 0.95% | 2.52% | 2.89%
7 | O=C(/C=C/c1ccc(C(F)(F)F)cc1)NCCCCCN1CCCN(C(=O)Nc2ccc(Cl)c(Cl)c2)CC1 | -0.66% | -0.09% | -0.19%
8 | O=C(NCCCCN1CCC(c2ccc3ccccc3c2)CC1)c1ccc(NC(=O)c2ccc(Cl)cc2)cc1 | 2.27% | 4.42% | 4.1%
9 | Cc1nn(-c2ccccc2)nc1C(=O)N(Cc1ccc(-c2ccc(CNCCc3ccc(S(C)(=O)=O)cc3)cn2)cc1)C1CC1 | 3.23% | 3.85% | 2.91%
10 | OC1CCCN(Cc2ccc(-c3cccc(-c4nc5ccccc5[nH]4)c3)cc2)C1 (centres undefined) | 2.79% | 1.57% | 2.79%
11 | O=C(NCCCCN1CCC(c2ccc3c(c2OCCN2CCCC2)CCCC3)CC1)c1ccc(-c2ccc(C(F)(F)F)cc2)cc1 | 3.42% | 5.87% | 4%
12 | COc1ccc2ncc(C#N)c(CCN3CCC(NCc4cnc5c(c4)OCCO5)CC3)c2n1 | 11.4% | 15.9% | 6.56%
13 | COCCn1c(SC(C)C(=O)Nc2cc(C(F)(F)F)ccc2Cl)nc2ccccc2c1=O (centres undefined) | 0.17% | -0.22% | -0.21%
14 | Cc1cc(N[C@@H](CC(C)C)C(=O)NCCOc2ccccc2)nc(Nc2ccccc2)n1 | 6.84% | 2.42% | 1.29%
15 | C=CCc1cc(Br)ccc1OCCCON1C(N)=NC(N)=NC1(C)C | 19.1% | 27.3% | 17.7%
16 | COc1ccc2ncc(F)c(CCN3CCC[C@H](CNCc4ccc5c(n4)NC(=O)CS5)C3)c2n1 | 5.76% | 5.3% | 0.75%
17 | COc1ccc(Cl)cc1N1CCN(CCCNC(=O)c2ccc(-c3nc4ccc(C(F)(F)F)cc4[nH]3)c(C)c2)CC1 | 2.82% | 0.02% | 0.17%

Row | SMILES | inhibition [1] | inhibition [2] | inhibition [3]
18 | Nc1nc(N)c2cc(C#Cc3ccc(-c4ccccc4)cc3)ccc2n1 | 4.53% | 10.9% | 2.06%
19 | CCOc1cc(C(=O)N[C@@H](Cc2ccccc2)[C@H](O)CNCc2cc(OC)cc(OC)c2)cc(N2CCCS2(=O)=O)c1 | -0.26% | -0.9% | 1.04%
20 | C=CCC1OC(=O)c2cc(OC)cc(OC)c21 (centres undefined) | 89.1% | 84.4% | 86.9%
21 | Cc1cc(N(C)C2CCN(C)C2)nc(Nc2ccccc2Cl)n1 (centres undefined) | 1.12% | 2.69% | 2.94%
22 | COc1cccc(NC(=O)NCCNc2ccnc(Nc3ccc(F)cc3)n2)c1 | 4.09% | 5.04% | 0.9%
23 | O=C(NCc1ccccc1[S+]([O-])c1ccccc1CO)C(F)(F)F (centres undefined) | -1.33% | -0.32% | 0.55%
24 | COc1ccccc1N(C)CCNc1cc(C)nc(Nc2ccccc2)n1 | 11.5% | 8.65% | 5.05%
25 | Cc1cccc(CN2CCN(c3ncc(C(=O)NC4CC4)cc3Cl)CC2)c1 | 4.67% | 2.14% | 2.71%
26 | CN1CCN(CC(=O)Nc2cccc(-c3cccc(-c4nc5cc(F)ccc5[nH]4)c3)c2)CC1 | 0.82% | 1.22% | 3.51%
27 | COC(=O)c1ccc(CCCNCC(O)c2cccc(C(F)(F)F)c2)cc1 (centres undefined) | 2.51% | 3.05% | 6.4%
28 | Cc1cccc2nc(-c3ccc(-c4cccc(NC(=O)c5cncn5C)c4)cc3)[nH]c12 | 5.73% | 5.37% | 5.41%
29 | CC(=NNC(S)=NCc1ccco1)c1ccccn1 | 1.7% | 1.81% | 1.16%
30 | O=C(CCc1cccnc1)Nc1cccc(-c2ccc(-c3nc4cc(C(F)(F)F)ccc4[nH]3)s2)c1 | -0.82% | 1.89% | 2.16%
31 | CCN(CC)CCN(CCN(CC)CC)c1ccc(-c2nc3cc(Cl)c(Cl)cc3[nH]2)cc1 | 15.8% | 16.3% | 7.03%
32 | COc1ccc(-n2nc(C)c3c2NC(=O)CC3c2ccccc2OCc2ccc(F)cc2)cc1 (centres undefined) | 4.97% | 4.4% | 5.62%
33 | Oc1ccc2[nH]c(-c3cccs3)nc2c1CN1CCC(O)(c2ccccc2)CC1 | 10.6% | 5.23% | 9.03%
